An excerpt weighted towards active compounds, which were near 7.5% of everything screened.
ELG1 genotox – genotoxicity induction in ELG1-luciferase HEK293T cells. HEK293T ELG1-luciferase reporter, luminescence, 16 h. Potency, µM (titrated, usually from 46 µM), for inactives: at the highest dose activity change, positive = activation, hits mostly activators. 330,000 compounds, 1.3% hits. AID 504466; also: % of control where 0% means no effect; nearly all actives have a fitted effect of over 60% in size
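Step 1: seed 2,000 HEK293T ELG1-luciferase cells per well. Step 2: add compound or DMSO, incubate 16 hr at 37 °C. Step 3: ONE-Glo, 30 min at room temperature, read luminescence.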
NPC1 prom act – activators of NPC1 promoter. 320,000 compounds, 2.4% hits. Potency, µM (highest dose often 9.22 µM), for the others: at the highest dose activation, usual class: activators. Huh7 NPC1 promoter luciferase reporter, 24 h; also: % of control where 0% means no effect; nearly all actives have a fitted effect of over 60% in size
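Luminescence read-out of NPC1 promoter-driven luciferase in stably transfected Huh7 cells; compounds delivered in DMSO and left 24 h at 37C, 5% CO2, qHTS titration format.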
Rab9 promoter act – Rab9 promoter activation. 320,000 compounds, 2.8% hits. Potency, µM (doses to about 9.22 µM), inactives show at the highest dose activation, negative = inhibition, actives largely listed as activators. Huh7 Rab9 promoter-luciferase reporter, luminescence, 24 h. AID 485297; also: % of control where 0% means no effect; nearly all actives have a fitted effect of over 60% in size
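Using Huh7 cells stably transfected with Rab9 promoter–luciferase, compounds were incubated 24 h at 37 °C, 5% CO2; luciferase luminescence was read 10 min after reagent addition.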
SMN2 splice up – increases expression of the SMN2 splice variant | HEK293 SMN2-luciferase splicing reporter, luminescence, 30-36 h | Potency, µM (top dose mostly 46.1 µM), for the others: at the highest dose activity change, positive = activation, hits mostly activators | 210,000 compounds, 2.8% hits; also: % of control where 0% means no effect; nearly all actives have a fitted effect of over 55% in size
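HEK293 cells carry an SMN2 minigene-luciferase reporter in which exon 7 inclusion puts luciferase in frame. Cells were seeded at 2000 cells/well, attached for 10-12 hours, then exposed to compounds for 30-36 hours at 37C before ONE-Glo luminescence.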
KinaseGlo FLuc – Kinase-Glo luciferase inhibition (counter-screen); 200,000 compounds, 0.28% hits; Kinase-Glo luciferase, ATP luminescence, 8 min; Potency, µM (highest dose often 38.3 µM), inactives show at the top dose activity change, negative = inhibition, hits mostly inhibitors; AID 1379; also: % is scaled to controls: 0 for no effect and ±100 for the full control effect; nearly all actives have a fitted effect of over 60% in size
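Kinase-Glo luciferase light output from ATP and luciferin was measured with 10 uM ATP, within the enzyme's linear range. Buffer: 50 mM imidazole pH 7.2, 50 mM KCl, 7 mM MgCl2, 0.01% Tween 20, 0.05% BSA; luminescence read after 8 min at ambient temperature.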
FLuc modulator – inhibits or activates purified firefly luciferase, miR-21 counter-screen; 360,000 compounds, 6.9% hits; purified FLuc, Km substrates, luminescence inhibition; Potency, µM (series often up to 57.5 µM), inactives show top-dose activity change, negative = inhibition, usual class: inhibitors; AID 588342;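 also: plate controls were vehicle for no effect and reference inhibitor for full effect; nearly all actives have a fitted effect of over 55% in size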
Target sequence (P08659 whole entry, looked up): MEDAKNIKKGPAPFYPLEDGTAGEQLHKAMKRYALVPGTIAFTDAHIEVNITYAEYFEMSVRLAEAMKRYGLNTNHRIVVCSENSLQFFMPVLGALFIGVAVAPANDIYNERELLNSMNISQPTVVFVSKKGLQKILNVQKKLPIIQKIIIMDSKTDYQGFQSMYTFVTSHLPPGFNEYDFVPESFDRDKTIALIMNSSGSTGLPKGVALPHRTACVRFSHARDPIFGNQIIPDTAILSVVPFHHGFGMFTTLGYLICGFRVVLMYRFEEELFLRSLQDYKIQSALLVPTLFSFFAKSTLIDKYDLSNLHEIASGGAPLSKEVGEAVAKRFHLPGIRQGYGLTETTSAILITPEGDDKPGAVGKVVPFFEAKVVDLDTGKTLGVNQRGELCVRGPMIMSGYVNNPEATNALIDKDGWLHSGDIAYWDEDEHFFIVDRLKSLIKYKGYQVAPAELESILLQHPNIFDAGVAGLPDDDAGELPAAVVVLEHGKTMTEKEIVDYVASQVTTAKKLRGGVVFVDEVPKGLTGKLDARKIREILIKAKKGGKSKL
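Biochemical qHTS of compounds, final roughly 60 µM downward over six points, against 10 nM purified firefly luciferase using Km concentrations of substrates (10 uM D-luciferin, 10 uM ATP) in Tris acetate pH 7.5 buffer; luminescence output.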
* hit, by the source's call; ? = inconclusive; . = no result shown; [ ] = dose if it differs, or a comment. Calls follow the shape of the dose curve; as a rule, active = well fitted curve in the direction sought with a large enough effect; inconclusive = small, poorly fitted or top-dose-only effect, or another doubt; inactive = no such curve, though single readings can be large; an effect the other way counts as inactive or inconclusive. Potency is read from the fitted curve at half-maximal effect.

SMILES | ELG1 genotox | NPC1 prom act | Rab9 promoter act | SMN2 splice up | KinaseGlo FLuc | FLuc modulator
COc1ccc(/C=C/C(=O)Nc2cccnc2Cl)cc1 | 9.2µM* | 2µM* | 2.5µM* | . | . | 5.4µM*
CS(=O)(=O)N(CC(=O)N1CCCCCC1)c1cccc(F)c1 | -3% | -6% | 4% | . | . | 2%
O=C(O)Cc1sc(Nc2cccc3ccccc23)nc1-c1ccccc1 | 2% | 6% | 1% | . | . | 24µM*
CC(Sc1nc2ccccc2n1C)C(=O)Nc1ccc(N2CCOCC2)cc1 (stereo unspecified) | 21% | -1% | -2% | -17% | -3% | 17µM*
O=C(COc1ccc(Cl)cc1Br)NC1CC1 | 10% | ? | 28% | . | . | 13µM*
COc1ccc(CNC(=O)CCc2c(C)c3cc4c(C)c(C)oc4cc3oc2=O)cc1OC | . | . | . | 2% | . | -7%
CCn1cc2nc(SCC(=O)Nc3ccccc3C(F)(F)F)n(Cc3ccc(C)cc3)c(=O)c2n1 | . | . | . | -4% | . | -13%
CCOc1ccc(NC(=O)c2cnc(N3CCCCC3)c3ccccc23)cc1 | . | . | . | . | . | 11µM*
C=CCn1c(SCc2ccc(C(=O)Nc3ccccc3)cc2)nnc1-c1ccccc1 | -7% | 13% | 10% | -14% | -3% | 13µM*
Cc1[nH]n(-c2ccc(Br)cc2)c(=O)c1/C=N/NC(=O)c1ccccc1 | ? | -22% | -36% | . | . | 2.1µM*
CC(=O)Nc1ccc(-c2cc(-c3ccccc3)nc(-c3ccccc3)n2)cc1 | 17% | -1% | -3% | 4%[1.84 µM] | -1% | 5%
COc1ccc(N(Cc2cccs2)C(=O)COc2cc(C)c(Cl)c(C)c2)cc1 | . | . | . | . | . | -19%
COC(=O)[C@H](CCSC)NC(=O)Cn1cnc2c(NCc3ccccc3)ncnc21 | 8% | . | . | . | . | .
O=C(COc1ccc(S(=O)(=O)NC2CCCCC2)cc1)Nc1ccc(C(F)(F)F)cc1 | . | . | . | -5% | . | -5%
CCOC(=O)c1ccc(N2CCOCC2)c(NS(=O)(=O)c2ccc(F)cc2)c1 | 3% | -1% | 3% | . | . | -1%
O=C(Nc1nc(-c2cccs2)cs1)c1cc2ccccc2oc1=O | 5% | 23% | ? | 11% | -2% | 2.7µM*
O=C(c1ccccc1)c1ccc(O)cc1O | 2% | -1% | -6% | . | . | ?
COc1ccc(NC(=O)CN2C(=O)COc3ccc(S(=O)(=O)Nc4ccccc4)cc32)cc1OC | . | . | . | . | . | -8%
Cc1ccc(NC(=O)c2cc(C)on2)cc1 | ? | 1.4µM* | 1.4µM* | . | . | 6.7µM*
Cc1cccc(N2CCN(C(=O)Cn3c(=O)c4cccn4c4ccc(F)cc43)CC2C)c1 (stereo unspecified) | . | . | . | . | . | 2%
COC(=O)c1ccc(Sc2ccc(C)cc2)c(N)c1 | 3% | 15% | 24% | -16% | -1% | 19µM*
O=C(Nc1ccccc1)Nc1ccc(C(=O)N2CCCC2)cc1 | ? | 0.56µM* | 0.35µM* | 6.3µM* | 6.3µM* | 2.4µM*
COc1cccc(C(=O)CSc2nnnn2C)c1 | 2% | 2% | 7% | -1% | 14% | -10%
CCc1cccc(NC(=O)C2CCN(C(=O)c3cnn(-c4ccccc4)c3-n3cccc3)CC2)c1 | . | . | . | -38% | . | ?
CCOc1cc(-c2noc(-c3cccnc3)n2)ccc1OC | 6% | 0% | 3% | 7% | -1% | -14%
SMILES | ELG1 genotox | NPC1 prom act | Rab9 promoter act | SMN2 splice up | KinaseGlo FLuc | FLuc modulator
Cc1ccccc1C(=O)Nc1nnc(S(=O)(=O)N2CCCc3ccccc32)s1 | . | . | . | . | . | 2%
CC1CCC(=O)N(CCSc2ccccc2)CC1 (stereo unspecified) | ? | 1.1µM* | 0.89µM* | . | . | 5.4µM*
Cn1cc(S(=O)(=O)N2CCCCCC2)cc1C(=O)N1CCN(c2cccc(C(F)(F)F)c2)CC1 | . | . | . | . | . | -17%
COc1c(O)cc2oc(-c3ccc(O)cc3)cc(=O)c2c1O | 9.2µM* | ? | ? | . | . | 0.85µM*
O=C(COC(=O)c1ccc(-c2cnc3ccccc3n2)cc1)c1ccccc1 | 2% | 24% | ? | 8% | -1% | -9%
Cc1ccc(C(=O)Nc2nccs2)cc1 | ? | 2.8µM* | 2.2µM* | 10µM* | -15% | 8.5µM*

Bioassay records deposited in PubChem BioAssay by National Center for Advancing Translational Sciences (NCATS).
